Results as given in PubChem BioAssay (EPA / NIEHS).
Records with an inconclusive call do not appear. The source made the active and inactive calls. The calls were made as follows: active = hit-call score of the fitted dose curve at least 0.9, where 1 is the maximum; inconclusive = response in the unintended direction; inactive = score below 0.9.

target: Androgen receptor (Homo sapiens) (UniProt P10275); experiment: ATG_AR_TRANS: Attagene TRANS-FACTORIAL HepG2 Assay for human Androgen Receptor (AR) (AID 2282973); settings: HepG2 Attagene TRANS-FACTORIAL AR reporter transcription
Experimental: ATG_TRANS is a cell-based, multiplexed-readout assay that uses HepG2, a human liver cell line, with measurements taken at 24 hours after chemical dosing in a 24-well plate.ATG_AR_TRANS is one of 30 assay component(s) measured or calculated from the ATG_TRANS assay. It is designed to make measurements of mRNA induction, a form of inducible reporter, as detected with fluorescence intensity signals by Reverse transcription polymerase chain reaction (RT-PCR) and Capillary electrophoresis technology.Data from the assay component ATG_AR_TRANS was analyzed into 1 assay endpoint. This assay endpoint, ATG_AR_TRANS, was analyzed in the positive analysis fitting direction relative to DMSO as the negative control and baseline of activity. Using a type of inducible reporter, measures of mRNA for gain-of-signal activity can be used to understand the reporter gene at the transcription factor-level as they relate to the gene AR. Furthermore, this assay endpoint can be referred to as a primary readout, because this assay has produced multiple assay endpoints where this one serves a reporter gene function. To generalize the intended target to other relatable targets, this assay endpoint is annotated to the nuclear receptor intended target family, where the subfamily is steroidal.
Human liver HepG2 cells are transiently transfected with multiple reporter transcription units (MRTUs) in 6-well plates using FuGene 6 reagent (Roche; 3 ml FuGene/1 mg DNA). The MRTU constructs are regulated by a cis-regulating element (promoter). […] A major difference between the CIS and TRANS system is that in CIS activities of endogenous TFs are measured, whereas the TRANS assay evaluates changes in activities of exogenous, chimeric NR-Gal4 proteins. […] At the end of 24 hour incubation, total RNA was isolated using TriZol reagent (Invitrogen). The isolated RNA is then reverse-transcribed using oligo(dT) primer and Mo-MLV reverse transcriptase (Invitrogen) with DNAse I (Ambion) treatment for 30 min. The one-tenth of the produced cDNA was amplified by PCR using Taq DNA polymerase (Invitrogen) and two reporter sequence-specific primers. The PCR products were fluorescently labeled by primer extension with 6-arboxyfluorescein (6-FAM) 5'-labeled reporter sequence-specific primer (2 min at 95 C, 20 s at 68 C and 10 min at 72 C) and these products were digested with 5U of HpaI (New England Biolabs) for 2h at 37 C. The fragments were purified using Qiaquick PCR columns (Qiagen), analyzed on an ABI 3130xL genetic analyzer (Applied Biosystems) with peak positions identified by using a set of X-rhodamine (ROX)-labeled MapMarker1000 molecular weight standards (BioVentures). The raw capillary electrophoresis data was processed using Attagraph software (Attagene).

Sequence of Androgen receptor (Homo sapiens) (P10275 whole entry, looked up): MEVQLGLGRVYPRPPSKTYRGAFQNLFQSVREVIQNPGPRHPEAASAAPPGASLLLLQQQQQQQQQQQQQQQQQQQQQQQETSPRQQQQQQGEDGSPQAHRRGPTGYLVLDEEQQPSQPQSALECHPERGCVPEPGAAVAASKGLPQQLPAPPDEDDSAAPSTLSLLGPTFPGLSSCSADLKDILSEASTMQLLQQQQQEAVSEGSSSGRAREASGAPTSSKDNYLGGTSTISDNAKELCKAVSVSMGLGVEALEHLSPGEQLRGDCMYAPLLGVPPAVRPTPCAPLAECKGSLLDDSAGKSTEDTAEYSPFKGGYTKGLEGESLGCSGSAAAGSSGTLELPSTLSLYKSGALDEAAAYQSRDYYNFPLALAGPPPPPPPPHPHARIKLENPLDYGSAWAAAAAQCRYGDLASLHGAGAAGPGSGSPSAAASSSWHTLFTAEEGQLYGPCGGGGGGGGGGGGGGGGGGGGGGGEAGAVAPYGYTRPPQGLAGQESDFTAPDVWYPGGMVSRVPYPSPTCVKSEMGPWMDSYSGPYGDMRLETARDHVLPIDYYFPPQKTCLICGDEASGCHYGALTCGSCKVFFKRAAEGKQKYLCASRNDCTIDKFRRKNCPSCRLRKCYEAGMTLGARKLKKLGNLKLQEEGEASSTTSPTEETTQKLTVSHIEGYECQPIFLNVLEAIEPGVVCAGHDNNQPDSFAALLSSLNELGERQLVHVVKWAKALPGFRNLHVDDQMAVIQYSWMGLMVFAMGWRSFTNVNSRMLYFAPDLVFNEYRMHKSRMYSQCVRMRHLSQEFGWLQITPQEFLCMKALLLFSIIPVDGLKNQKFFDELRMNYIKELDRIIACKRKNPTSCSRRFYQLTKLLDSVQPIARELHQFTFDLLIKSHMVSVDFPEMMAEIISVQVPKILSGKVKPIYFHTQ

Compound | outcome
O=C(Nc1ccccc1)c1ccccc1I | inactive
O=C1CCCO1 | inactive
CNC(=O)Oc1cccc2c1OC(C)(C)C2 | inactive
Cc1cc(N=Nc2ccccc2C)ccc1N | inactive
Nc1ccc(Cl)cc1N | inactive
CO[C@@H]1[C@H](OC(=O)NC(=O)CCl)CC[C@]2(CO2)[C@H]1[C@@]1(C)O[C@@H]1CC=C(C)C | inactive
CCCCC(CC)COC(=O)c1ccc(C(=O)OCC(CC)CCCC)c(C(=O)OCC(CC)CCCC)c1 (configuration not stated) | inactive
CC(C)(OOC(C)(C)c1ccccc1)c1ccccc1 | inactive
CC(C)N(Cc1ccccc1)C(=O)C(C)(C)C | inactive
CC(C)(O)c1cnn2c(-c3ccc(F)c(-c4c(F)cccc4C#N)c3)cnc2n1 | inactive
O=[N+]([O-])C(Br)(CO)CO | inactive
CCNS(=O)(=O)C(F)(F)C(F)(F)C(F)(F)C(F)(F)C(F)(F)C(F)(F)C(F)(F)C(F)(F)F | inactive
